Reference: PubChem BioAssay AID493052 (Broad Institute, 2011)
Potency and affinity values are given separately. Activity calls are given as the source filed them.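 How the source made its calls: active means viability falls with dose and fitted half-maximal concentration is at most ten times the top valid dose; inconclusive means flat partial loss of 30 to 70 percent, or poor fit; inactive means flat within 30 percent, too weak, or rising signal.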

Test: cytotoxicity in BJeHLT fibroblasts, dose response, counter-screen for Ras selective lethality project, BJeHLT cells, dry powder (AID 493052)
Settings: BJeHLT fibroblasts viability, Alamar Blue fluorescence, 48 h; series mostly up to 45 µM

SMILES	outcome
CCC(=O)N(c1ccc(OC)c(Cl)c1)C(C(=O)NCCc1ccccc1)c1cccs1 (stereo not given)	inactive
COc1ccc(N(C(=O)CO)C(C(=O)NCCc2ccccc2)c2cccs2)cc1Cl (stereo not given)	inactive
COc1ccc(N(C(=O)CSc2ncccn2)C(C(=O)NCCc2ccccc2)c2cccs2)cc1Cl (stereo not given)	inactive
COCC(=O)N(c1ccc(OC)c(Cl)c1)C(C(=O)NCCc1ccccc1)c1cccs1 (stereo not given)	inactive
O=C(c1[nH]ncc1[N+](=O)[O-])N1CCN(C(c2ccccc2)c2ccccc2)CC1	inactive
